S2 tox: reduces viability in counter-screen for ATXN expression inhibitors; 0.49% of 400,000 active; S2 cells (HEK-293 line with an ATXN2-luciferase reporter) viability, CellTiter-Fluor protease fluorescence, 24 h; Potency, µM (highest dose often 56.7 µM), hits mostly cytotoxic; AID 651635; further: nearly all actives have a fitted effect of over 40% in size
DT40 TDP1 CPT: DT40-hTDP1 cell growth loss with CPT; chicken DT40 Tdp1-/-;hTDP1 cells + 20 nM CPT, ATP luminescence, 48 h; Potency, µM (top dose mostly 46.2 µM), for inactives: top-dose activity change, negative = growth inhibition, hits mostly inhibitors; 12% of 420,000 active; further: on the % scale 0 is the no-effect control and ±100 the full control effect; nearly all actives have a fitted effect of over 55% in size
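Chicken DT40 Tdp1-/- cells complemented with human TDP1, 400 cells/well, exposed to compounds plus 20 nM camptothecin for at least 48 h at 37 C; viability read as ATP content by CellTiter-Glo luminescence.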
HepG2 tox: counter-screen for TGF-b inhibitors: cytotoxicity in HepG2 cells; Potency, µM (highest dose often 46.1 µM), without a hit: at the highest dose activity change, negative = cytotoxicity, usual class: cytotoxic; 0.76% of 410,000 active; HepG2 CAGA-GFP viability, ATP luminescence, 18 h
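CellTiter-Glo luminescence gave cytotoxicity after 18 hours at 37 degrees C. The cells were HepG2 CAGA-GFP in 1% FBS DMEM, stimulated with 500 pg/mL TGF-beta after compound addition. %Activity was normalised to no-cell wells (complete cell-killing) and DMSO (no toxicity), and curves were fitted and classified.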
TGFb inhibitor: blocks TGF-b signaling. HepG2 CAGA-GFP TGF-b/SMAD3 reporter, GFP fluorescence, 18 h; TGF-beta stimulated, 500 pg/mL final. Potency, µM (titrated, usually from 46.1 µM), inactives show at the top dose activity, negative = inhibition, actives largely listed as inhibitors. 1.2% of 410,000 active; further: on the % scale 0 is the no-effect control and ±100 the full control effect; nearly all actives have a fitted effect of over 65% in size
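Smad-responsive CAGA-GFP expression was quantified in HEPG2 cells exposed to compounds and 500 pg/mL final TGF-beta for 18 h at 37 degrees C; unstimulated wells defined full inhibition.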
DT40 TDP1 no CPT: qHTS for Inhibitors of human tyrosyl-DNA phosphodiesterase 1 (TDP1): qHTS in cells in absence of CPT | DT40 Tdp1-/- hTDP1 cells, no CPT, ATP luminescence, 48 h | Potency, µM (highest dose often 46.2 µM), for the others: at the top dose activity change, negative = growth inhibition, actives largely listed as inhibitors | 15% of 420,000 active; further: on the % scale 0 is the no-effect control and ±100 the full control effect; nearly all actives have a fitted effect of over 55% in size
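No-CPT arm: Tdp1-/-;hTDP1 DT40 cells (400/well) plus compounds, incubated ≥48 hr at 37 °C. Readout CellTiter-Glo luminescence.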
ATXN2 expr inh: reduces ATXN2 reporter expression in HEK-293 cells; 0.72% of 360,000 active; Potency, µM (series often up to 57 µM), for the others: top-dose activity change, negative = inhibition, hits mostly inhibitors; AID 1745845; HEK-293 ATXN2-luciferase reporter, luminescence, 24 h; further: on the % scale 0 is the no-effect control and ±100 the full control effect; nearly all actives have a fitted effect of over 55% in size
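ATXN2-luciferase reporter cells (luciferase flanked by upstream and downstream ATXN2 gene portions) were treated 24 h at 37 °C with compounds at up to 57 uM. SteadyGlo luminescence gave expression; GF-AFC fluorescence gave viability.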
Active calls of the source: *; ! = a repeat was not active. Rows were chosen to be rich in hits. Some 17% of all compounds tested hit in one or more screens of this group. The call rests on the fitted dose curve; in most records, active means well fitted curve in the direction sought with a large enough effect; inconclusive means small, poorly fitted or top-dose-only effect, or another doubt; inactive means no such curve, though single readings can be large; an effect the other way counts as inactive or inconclusive. Potency means the concentration at half of the fitted maximal effect.

For C#CCOCCOCCOCCNc1nc(N2CCN(C(=O)CCCCCCCCCCNC(=O)[C@H](CCCCN)n3cc(C[C@@H](C)CC)nn3)CC2)nc(N2CCN(C(=O)CCCCCCCCCCNC(=O)[C@H](CCCCN)n3cc(C[C@@H](C)CC)nn3)CC2)n1 the results were S2 tox 12.6µM*, DT40 TDP1 CPT 8.2µM*, HepG2 tox 10µM*, TGFb inhibitor inconclusive, DT40 TDP1 no CPT 9.2µM* and ATXN2 expr inh 22.4µM*.
For COc1ccc(C(=O)c2oc3ccccc3c2NC(C)=O)cc1 the results were S2 tox inactive, DT40 TDP1 CPT inconclusive, HepG2 tox -49.9%, TGFb inhibitor 22.6%, DT40 TDP1 no CPT inconclusive and ATXN2 expr inh -11.0%.
`Cc1ccc2nc(-c3ccco3)c(Cc3ccccc3)n2c1` gave S2 tox inconclusive, DT40 TDP1 CPT inconclusive, HepG2 tox -15.2%, TGFb inhibitor inconclusive, DT40 TDP1 no CPT inconclusive and ATXN2 expr inh 4.2%.
Screening CC(=O)c1c(C)nc2nc(-c3ccccc3)nn2c1C returned S2 tox inactive, DT40 TDP1 CPT -4.5%, HepG2 tox 2.0%, TGFb inhibitor -23.9%, DT40 TDP1 no CPT -8.4% and ATXN2 expr inh 33.0%.
`COc1cc(NC(C)CCCN)c2ncccc2c1` (stereo unspecified) gave S2 tox 12.6µM*!, DT40 TDP1 CPT inconclusive, HepG2 tox -55.2%, TGFb inhibitor inconclusive, DT40 TDP1 no CPT 7.18µM*! and ATXN2 expr inh inconclusive.
`S=C(NCC1CCCO1)N1CCN(c2ccccc2)CC1` (stereo unspecified) gave S2 tox inactive, DT40 TDP1 CPT 0.8%, HepG2 tox -1.6%, TGFb inhibitor -15.8%, DT40 TDP1 no CPT -5.8% and ATXN2 expr inh -9.8%.
CC(=O)c1ccc(C(C)(C)c2ccc(C(C)=O)s2)s1 was read as S2 tox inactive, DT40 TDP1 CPT inconclusive, HepG2 tox -9.7%, TGFb inhibitor -12.6%, DT40 TDP1 no CPT 23.1µM* and ATXN2 expr inh -2.4%.
`CCn1c(SCC(N)=O)nnc1-c1cc2c(C)nn(-c3ccccc3)c2s1` gave S2 tox inactive, DT40 TDP1 CPT inconclusive, HepG2 tox 0.8%, TGFb inhibitor 7.0%, DT40 TDP1 no CPT 29.1µM* and ATXN2 expr inh 18.0%.
`Nc1[nH]c(C(=O)c2ccccc2)c(-c2ccc(Cl)cc2Cl)c1C(=O)c1ccc(Cl)c(Cl)c1` gave S2 tox inactive, DT40 TDP1 CPT 18.4µM*, DT40 TDP1 no CPT inconclusive and ATXN2 expr inh 12.6%.
For C=CCc1cc(/C=C2/NC(=S)NC2=O)cc(OC)c1O the results were S2 tox inconclusive, DT40 TDP1 CPT 14.6µM*, HepG2 tox 3.3%, TGFb inhibitor 7.2%, DT40 TDP1 no CPT 20.6µM* and ATXN2 expr inh 11.1%.
Screening Cc1ccc(C)c(S(=O)(=O)N2CCN(C(=O)c3n[nH]c(=O)c4ccccc34)CC2)c1 returned S2 tox inconclusive, DT40 TDP1 CPT inconclusive, HepG2 tox -20.9%, TGFb inhibitor 1.5% and DT40 TDP1 no CPT inconclusive.
For COc1ccc([N+](=O)[O-])cc1/C=N/NC(=O)/C(=C\c1cccs1)NC(=O)c1ccccc1 the results were S2 tox inactive, DT40 TDP1 CPT inconclusive, HepG2 tox -11.2%, TGFb inhibitor -0.7%, DT40 TDP1 no CPT 20.6µM* and ATXN2 expr inh inconclusive.
`COc1ccc(C(CC(=O)c2ccc3c(c2)OCO3)C(=O)O)cc1OC` (stereo unspecified) gave S2 tox inactive, DT40 TDP1 CPT -3.4%, HepG2 tox 5.4%, TGFb inhibitor -2.4% and DT40 TDP1 no CPT 5.7%.

From PubChem BioAssay
